Measurements: PubChem BioAssay (NCI)
About 83,000 compounds went through this panel and 20% of them were active in at least one assay; those are over-represented in the sample as a whole.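 Method: cells in 96-well plates; compound added at one concentration; 48 h incubation; percent growth measured; values under 10 scored active.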 Active and inactive are the calls of the source.

Tested on: SK-MEL-2 melanoma
Assay: NCI-60 one-dose screen, 48 h (100 = growth as untreated, 0 = no growth, -100 = all killed)
Conditions: 10 µM unless noted

| Compound | growth |
| --- | --- |
| C=C(C=O)[C@@H]1CC[C@]2(C)[C@H](CC=C3[C@H]4[C@@H](C)[C@H](C)CC[C@]4(C(=O)OC)CC[C@]32C)[C@@]1(C)CCC#N | -27.6% (active) |
| COc1ccc([C@@H]2c3[nH]c4ccccc4c3C[C@H]3C(=O)N(C4CCN(CC5CCCCC5)CC4)CC(=O)N23)c(OC)c1 | 95.9% (inactive) |
| c1ccc(C(c2nc3ncncc3[nH]2)N2CSc3nc4ncncc4n3C2)cc1 (stereo unspecified) | 70.5% (inactive) |
| Cc1occc1-c1nc2s/c(=C/c3ccc(-c4cc(C(F)(F)F)ccc4Cl)o3)c(=O)n2n1 | 109% (inactive) |
| CS(=O)(=O)c1ncc(-c2ccccc2)cn1 | 97.6% (inactive) |
| CCOC(=O)c1c(N)c(C#N)cn1-c1cc(OC)c(OC)c(OC)c1 | 129% (inactive) |
| CCCCCc1ccc(S(=O)(=O)Nc2cc(-c3csc(NC(=O)CN4CCN(C)CC4)n3)ccc2OC)cc1 | 73.6% (inactive) |
| Cc1nc2ncc(-c3ccc4ncnc(NCc5ccccc5)c4c3)cc2[nH]1 | 74% (inactive) |
| C=C(C=O)[C@@H]1CC[C@]2(COC(C)=O)CC[C@]3(C)C(CC[C@@H]4[C@@]5(C)CC[C@H](OC(C)=O)C(C)(C)[C@@H]5CC[C@]43C)[C@@H]12 (stereo partly specified) | -28% (active) |
| Cc1ccc(S(=O)(=O)N(CC[C@@H]2C[C@H]2c2cc3ccccc3o2)S(=O)(=O)c2ccc(C)cc2)cc1 | 102% (inactive) |
| COC(=O)c1ccc(NC2=C/C(=N/S(=O)(=O)c3ccc(C(=O)O)cc3)c3ccccc3C2=O)cc1 | 4.1% (active) |
| O=C(CCn1c[n+](CC(=O)c2ccc(F)cc2)c2ccccc21)Nc1cccc2cccnc12 | 81.7% (inactive) |
| CC1(C)CC[C@]2(C(=O)O)CC[C@]3(C)C(=CC[C@@H]4[C@@]5(C)CC/C(=N\OCCC#N)C(C)(C)[C@@H]5CC[C@]43C)[C@@H]2C1 | 93.5% (inactive) |
| COc1ccc([C@@H]2[C@@H](O)C(=O)N2c2cc(OC)c(OC)c(OC)c2)cc1F | -5.37% (active) |
| C=CCn1c(SCC(=O)Nc2ccc(C(=O)/C=C/c3cccc([N+](=O)[O-])c3)cc2)nnc1-c1c[nH]c2ccccc12 | 93.9% (inactive) |
| C#C[C@]1(O)CC[C@H]2[C@@H]3CC=C4c5sc(-c6ccc7c(c6)OCO7)nc5CC[C@]4(C)[C@H]3CC[C@@]21C | 28.9% (inactive) |

| Compound | growth |
| --- | --- |
| CCCCCc1ccc(S(=O)(=O)Nc2cccc(-c3csc(NC(=O)CN4CCN(C)CC4)n3)c2)cc1 | 100% (inactive) |
| CCCn1cnc2c(c1=N)C(c1ccc(F)cc1)c1sc3c(CC)cccc3c1O2 (stereo unspecified) | 49.4% (inactive) |
| O=C(NCCn1ccnc1)c1ccc(-c2nc3ccc4[nH]ncc4c3c3c2CCCC3)cc1 | 45.3% (inactive) |
| COc1cccc(O)c1/C=C(/C)c1ccc2c(OC)cccc2[o+]1 | 107% (inactive) |
| NS(=O)(=O)c1ccc(-n2cc(CN3CCCCC3)nn2)cc1 | 109% (inactive) |
| O=S(=O)(NCCNc1nccc(-n2cnc3ccccc32)n1)c1ccc(Cl)cc1 | 109% (inactive) |
| COC(=O)C1(C)CCC[C@]2(C)[C@H]3C[C@H]4C(C(C)C)=C[C@]3(CC[C@@H]12)[C@H]1[C@@H]4[C@@H](OC(=O)c2ccco2)CC[C@@H]1OC(=O)c1ccco1 (stereo partly specified) | 107% (inactive) |
| CCCn1cnc2c(c1=N)C(c1ccc(OC)cc1)c1sc3c(C)cccc3c1O2 (stereo unspecified) | 36.9% (inactive) |
| COc1cc(-c2nn(C(C)(C)C)cc2-c2ccnc(NCCCNS(=O)(=O)c3cccc(F)c3)n2)ccc1Cl | 85.8% (inactive) |
| CC1(C)CC[C@]2(CN)CC[C@]3(C)C(=CC[C@@H]4[C@@]5(C)CCCNC(C)(C)[C@@H]5CC[C@]43C)[C@H]2C1 | 108% (inactive) |
| NC(=O)c1cccc(C#CCNC[C@H]2C[C@@H](n3ccc4c(Cl)ncnc43)[C@H](O)[C@@H]2O)c1 | 104% (inactive) |
| NC(N)=Nc1ccc(Oc2cccc(Nc3cccc(C(F)(F)F)c3)c2)cn1 | 64.8% (inactive) |
| COc1ccc(/C(N)=N/C(N)=N/c2nc3ccccc3s2)cc1 | 66.7% (inactive) |
| COc1c(N2CC3CCCNC3C2)c(F)cc2c(=O)c(C(=O)N/N=C/c3ccc(Br)cc3)cn(C3CC3)c12 (stereo unspecified) | 100% (inactive) |
| O=C(c1ccc(O)cc1)[C@@H]1CN[C@@]2(C(=O)Nc3ccccc32)[C@H]1c1ccc(F)cc1 | 104% (inactive) |
| Nc1nc(Nc2ccccc2SSc2ccccc2Nc2nc(N)nc(-c3ccc4ccccc4c3)n2)nc(-c2ccc3ccccc3c2)n1 | 99.4% (inactive) |

Tested on: EKVX NSCLC
Assay: as above
Conditions: 10 µM unless noted

| Compound | growth |
| --- | --- |
| C=C(C=O)[C@@H]1CC[C@]2(C)[C@H](CC=C3[C@H]4[C@@H](C)[C@H](C)CC[C@]4(C(=O)OC)CC[C@]32C)[C@@]1(C)CCC#N | 15.2% (inactive) |
| COc1ccc([C@@H]2c3[nH]c4ccccc4c3C[C@H]3C(=O)N(C4CCN(CC5CCCCC5)CC4)CC(=O)N23)c(OC)c1 | 61.6% (inactive) |
| c1ccc(C(c2nc3ncncc3[nH]2)N2CSc3nc4ncncc4n3C2)cc1 (stereo unspecified) | 94.4% (inactive) |
| Cc1occc1-c1nc2s/c(=C/c3ccc(-c4cc(C(F)(F)F)ccc4Cl)o3)c(=O)n2n1 | 100% (inactive) |
| CNCc1cccc2c1OCCCCCCC(C)(O)CC(C)(C)S(=O)(=O)c1ccc(cc1)-c1cnc(N)c(n1)C(=O)N2 (stereo unspecified) | 62.7% (inactive) |
| CS(=O)(=O)c1ncc(-c2ccccc2)cn1 | 97.1% (inactive) |
| CCOC(=O)c1c(N)c(C#N)cn1-c1cc(OC)c(OC)c(OC)c1 | 96% (inactive) |
| CCCCCc1ccc(S(=O)(=O)Nc2cc(-c3csc(NC(=O)CN4CCN(C)CC4)n3)ccc2OC)cc1 | 63.4% (inactive) |
| Cc1nc2ncc(-c3ccc4ncnc(NCc5ccccc5)c4c3)cc2[nH]1 | 25.3% (inactive) |
| Cc1ccc(S(=O)(=O)N(CC[C@@H]2C[C@H]2c2cc3ccccc3o2)S(=O)(=O)c2ccc(C)cc2)cc1 | 95.3% (inactive) |
| COC(=O)c1ccc(NC2=C/C(=N/S(=O)(=O)c3ccc(C(=O)O)cc3)c3ccccc3C2=O)cc1 | 88.3% (inactive) |
| O=C(CCn1c[n+](CC(=O)c2ccc(F)cc2)c2ccccc21)Nc1cccc2cccnc12 | 89.5% (inactive) |
| CC1(C)CC[C@]2(C(=O)O)CC[C@]3(C)C(=CC[C@@H]4[C@@]5(C)CC/C(=N\OCCC#N)C(C)(C)[C@@H]5CC[C@]43C)[C@@H]2C1 | 70.7% (inactive) |
| COc1ccc([C@@H]2[C@@H](O)C(=O)N2c2cc(OC)c(OC)c(OC)c2)cc1F | 41.8% (inactive) |
| CCOC(=O)c1c(Nc2ccccc2)nn2c(-c3ccccc3)ccnc12 | 95.4% (inactive) |
| Cc1cc(C)c2sc(=O)n(Cc3nnc(SCCC(=O)O)o3)c2n1 | 102% (inactive) |
| C=CCn1c(SCC(=O)Nc2ccc(C(=O)/C=C/c3cccc([N+](=O)[O-])c3)cc2)nnc1-c1c[nH]c2ccccc12 | 89.1% (inactive) |

| Compound | growth |
| --- | --- |
| Cc1ccc(NC(=O)N[C@@H](Cc2cc(F)cc(F)c2)C(=O)NC2C(=O)N3C[C@H](O)C[C@H]3C(=O)N3CCCC[C@H]3C(=O)N[C@@H](CO)C(=O)N3C[C@H](C)C[C@H]3C(=O)O[C@H]2C)c(F)c1 (stereo partly specified) | 40.7% (inactive) |
| C#C[C@]1(O)CC[C@H]2[C@@H]3CC=C4c5sc(-c6ccc7c(c6)OCO7)nc5CC[C@]4(C)[C@H]3CC[C@@]21C | 34.5% (inactive) |
| CCCCCc1ccc(S(=O)(=O)Nc2cccc(-c3csc(NC(=O)CN4CCN(C)CC4)n3)c2)cc1 | 89.2% (inactive) |
| CCCn1cnc2c(c1=N)C(c1ccc(F)cc1)c1sc3c(CC)cccc3c1O2 (stereo unspecified) | 33.4% (inactive) |
| O=C(NCCn1ccnc1)c1ccc(-c2nc3ccc4[nH]ncc4c3c3c2CCCC3)cc1 | 87.6% (inactive) |
| COc1cccc(O)c1/C=C(/C)c1ccc2c(OC)cccc2[o+]1 | 96.5% (inactive) |
| NS(=O)(=O)c1ccc(-n2cc(CN3CCCCC3)nn2)cc1 | 101% (inactive) |
| O=S(=O)(NCCNc1nccc(-n2cnc3ccccc32)n1)c1ccc(Cl)cc1 | 92.2% (inactive) |
| COC(=O)C1(C)CCC[C@]2(C)[C@H]3C[C@H]4C(C(C)C)=C[C@]3(CC[C@@H]12)[C@H]1[C@@H]4[C@@H](OC(=O)c2ccco2)CC[C@@H]1OC(=O)c1ccco1 (stereo partly specified) | 99.1% (inactive) |
| CC1(C)CC[C@]2(CN)CC[C@]3(C)C(=CC[C@@H]4[C@@]5(C)CCCNC(C)(C)[C@@H]5CC[C@]43C)[C@H]2C1 | 96% (inactive) |
| NC(=O)c1cccc(C#CCNC[C@H]2C[C@@H](n3ccc4c(Cl)ncnc43)[C@H](O)[C@@H]2O)c1 | 106% (inactive) |
| NC(N)=Nc1ccc(Oc2cccc(Nc3cccc(C(F)(F)F)c3)c2)cn1 | 2.37% (active) |
| O=C(CSc1nc2ccccc2c(=O)n1-c1ccccc1)Nc1cccc(C(=O)/C=C/c2ccccc2)c1 | 96.7% (inactive) |
| COc1ccc(/C(N)=N/C(N)=N/c2nc3ccccc3s2)cc1 | 61% (inactive) |
| COc1c(N2CC3CCCNC3C2)c(F)cc2c(=O)c(C(=O)N/N=C/c3ccc(Br)cc3)cn(C3CC3)c12 (stereo unspecified) | 90.4% (inactive) |
| O=C(c1ccc(O)cc1)[C@@H]1CN[C@@]2(C(=O)Nc3ccccc32)[C@H]1c1ccc(F)cc1 | 91.9% (inactive) |
| Nc1nc(Nc2ccccc2SSc2ccccc2Nc2nc(N)nc(-c3ccc4ccccc4c3)n2)nc(-c2ccc3ccccc3c2)n1 | 44.7% (inactive) |
